Experimental findings from PubChem BioAssay AID504714 (Sanford-Burnham Center for Chemical Genomics, 2011) are described below.

Among all 1,000 compounds or so, fewer than 10 were called active. How the calls were made is not given here. These entries were drawn from the full list.

The test can be described thus: E. coli UDG inhibitors, confirmation, counter-screen for APOBEC3A inhibitor project, biochemical, single concentration, fluorescence, FAM/TAMRA oligo (AID 504714). Particulars: UDG counterscreen, FAM/TAMRA uracil oligo fluorescence; at 20 µM; hits give high values. Background: The purpose of a counterscreen is to sort out artefacts and off-target activity.
The inhibition is the change of the read-out against control, counted positive when it falls. On to `CCCN1C2=C(C(=O)CCC2)C(c2ccc(O)c(Br)c2)C2=C1CCCC2=O`, for which the inhibition is 0.9% (inactive).

For the compound `COc1ccc(CNc2nnnn2C)cc1`, the inhibition is -2.73% (inactive).

`CCN1C(=NCC(C)C)N[C@@H](CCc2ccccc2)[C@H](C(=O)NCC(C)C)[C@H]1C`: the inhibition was -1.61% (inactive). For the compound `COC(=O)C[n+]1cccc2ccccc21`, the inhibition was -1.97% (inactive). On to `N#Cc1ccsc1NC(=O)CN1CCN(S(=O)(=O)c2cc(Cl)ccc2Cl)CC1`, for which the inhibition was -0.63% (inactive).

For the compound `COc1ccc(Br)cc1CN(C)C(=O)C1CC(=O)N(C2CCCC2)C1` (centres undefined), the inhibition was 1.84% (inactive).

On to `COCCCn1c(Cc2csc(Nc3cccc(Cl)c3)n2)nnc1SCC(=O)OC1CCCCC1`, for which the inhibition is 5.59% (inactive). Take `COc1ccc(CCNC(=O)COC(=O)/C=C/c2cccs2)cc1OC`: the inhibition is -1.3% (inactive). Turning to `COc1ccccc1CCNC(=O)C1CCN(C(=O)/C=C/c2ccccc2)CC1`, the inhibition is 2% (inactive). As for `CCCCNC(=O)CSc1nc2ccc(NC(=O)CSc3nnc(N)s3)cc2s1`, the inhibition was -1.96% (inactive). On to `CC(C)CCOc1ccc(C(=O)C[N+]2(C)CCOCC2)cc1`, for which the inhibition was 1.5% (inactive). For `O=C(c1ccc(CS(=O)(=O)c2ccccc2)o1)N1CCN(c2ccccc2)CC1`, the inhibition was -1.02% (inactive). For `COC(=O)C1=C(C)N(Cc2ccccc2)C(=NCCCOC(C)C)N[C@H]1c1ccccc1`, the inhibition was -3.67% (inactive). For the compound `CC1(C)CC(N2CCN(C(c3ccccc3)c3ccccc3)CC2)=CC(=[N+]2CCCCC2)C1`, the inhibition is -2.53% (inactive). `S=C(Nc1cccnc1)Nc1ccccn1`: the inhibition is -1.6% (inactive). Take `CC1(C)Oc2ccc3ccc(=O)oc3c2/C(=C/NCCO)C1=O`: the inhibition is -2.48% (inactive). On to `NS(=O)(=O)c1cc(C(=O)OCC(=O)NNC(=O)c2ccccc2)ccc1Cl`, for which the inhibition is 5.01% (inactive). The value for `O=C1c2oc3ccccc3c(=O)c2C(c2cccc(O)c2)N1c1ccccn1` (centres undefined) was 3.41% (inactive); that for `CSc1nnc(SCc2nc3sc(C(=O)O)c(C)c3c(=O)[nH]2)s1` was -3.34% (inactive). The value for `CCn1c(SCC(=O)Nc2cccc(F)c2)nnc1-c1cc2cc(Br)ccc2o1` was 6.96% (inactive); that for `CCOC(=O)c1ccc(NC(=O)CSc2ncccn2)cc1` was 1.35% (inactive). As to `Cc1ccc(CCCOC(=O)C[N+]2(C)CCCCC2)cc1`, the inhibition was 0.55% (inactive). Take `C[N+](C)(CCCCCC[N+](C)(C)CCCN1C(=O)c2cccc3cccc(c23)C1=O)CCCN1C(=O)c2cccc3cccc(c23)C1=O`: the inhibition was 1.2% (inactive).

`CC(Oc1ccc(F)cc1)C(=O)Nc1cc(S(=O)(=O)N2CCOCC2)ccc1N1CCN(C)CC1` (centres undefined): the inhibition is -3.61% (inactive).

As for `C=CC1=C(C(=O)O)N2C(=O)[C@@H](NC(=O)/C(=N/OCC(=O)O)c3csc(N)n3)[C@H]2SC1`, the inhibition was -3.4% (inactive). On to `O=C(COC(=O)c1cnc(Cl)c(Cl)c1)NCc1ccco1`, for which the inhibition is 0.62% (inactive). For the compound `Cc1ccc(C(=O)N/N=C\c2cc(Br)c(Br)o2)cn1`, the inhibition was 2.94% (inactive).

As for `CC(C)c1ccc(/C=C2\NC(=O)NC2=O)cc1`, the inhibition was -1.04% (inactive). In the case of `CC[n+]1cc(C)ccc1/C=C/c1ccc(N(C)C)cc1`, the inhibition was -2.09% (inactive).

Take `CS(=O)(=O)c1ccc2c(c1)SC1=NC(=O)/C(=C/c3ccco3)C(=N)N12`: the inhibition was 1.37% (inactive).

On to `CC(=O)Nc1ccc(NC(=O)C2CCCN(S(=O)(=O)c3ccc(Cl)cc3)C2)cc1` (centres undefined), for which the inhibition was 7.05% (inactive).

As to `CCNC(=O)COC(=O)CCNC(=O)c1cccc(C)c1`, the inhibition was -0.25% (inactive). As to `CC(=O)Nc1ccc(Nc2cc(C)nc(Nc3ccc(NC(C)=O)cc3)n2)cc1`, the inhibition is 4.81% (inactive). Consider `CCCCCCCC[n+]1cccc(C(=O)N2c3c(nc(N)[nH]c3=O)NC(C)C2C)c1` (centres undefined), for which the inhibition was -1.86% (inactive). The value for `C[n+]1ccc(C(=O)NCc2ccccc2)cc1` was -2.62% (inactive); that for `CCN1C(=NCCc2cccnc2)N[C@@H](c2ccccc2)[C@H](C(=O)OC)[C@H]1C` was -0.96% (inactive); that for `O=C(Nc1cccc(-c2nc3ccccc3[nH]2)c1)c1ccc(C(=O)Nc2cccc(-c3nc4ccccc4[nH]3)c2)cc1` was -1.03% (inactive). On to `CC(/C=C/c1ccccc1)=N\NC(=O)C1CC1(C)c1ccccc1` (centres undefined), for which the inhibition was 1.23% (inactive). In the case of `Cc1cc2c(cc1C)[n+](C)cn2CC(O)COCC1CC=CCC1` (centres undefined), the inhibition was 4.84% (inactive).

`Cc1csc(SCC(=O)Nc2sccc2C#N)n1`: the inhibition is -2.94% (inactive). For `COc1ccc(C)cc1NC(=O)CCCN1C(=O)NC(C)(C)C1=O`, the inhibition is 2.69% (inactive). With `CCN(CC)CCCNC(=O)CCn1nc(-c2ccc(Cl)cc2)ccc1=O`, the inhibition was -0.02% (inactive). The value for `N#Cc1ncc(C(F)(F)F)cc1Oc1cccnc1` was -2.52% (inactive); that for `C[N+]1(CCNC(=O)/C=N/O)CCCCC1` was 2.37% (inactive); that for `CSc1nnc(-c2ccncc2)n1CCCN1CCCC1=O` was 2.58% (inactive).

For `C[N+]1(CC(O)COc2ccccc2)CCN(C(=O)c2ccc([N+](=O)[O-])cc2)CC1` (centres undefined), the inhibition is -0.77% (inactive). The value for `CCCc1nc(-c2cc3cc(C)ccc3[nH]c2=O)no1` was -1.41% (inactive); that for `CCN1C(=NCc2ccc(OC)cc2)N[C@@H](CCc2ccccc2)[C@H](C(=O)NCc2ccc(OC)cc2)[C@H]1C` was 2.26% (inactive); that for `CCS(=O)(=O)c1ccc(-c2cccc(NC(=O)c3ccc(Br)o3)c2)nn1` was -1.58% (inactive). The value for `COc1ccc(Cc2nnc(NC(=O)c3ccc(OC)cc3OC)s2)cc1` was 2.26% (inactive); that for `Cc1nnc(N/N=C/c2ccccn2)[nH]c1=O` was 3.44% (inactive); that for `COc1ccccc1-c1noc(CSc2nc(C)cc(=O)[nH]2)n1` was -1.99% (inactive).

Take `N#Cc1ccccc1CN1C(=O)S/C(=C/c2cccn2-c2cccc(C(=O)O)c2)C1=O`: the inhibition was -1.19% (inactive). As for `CC[n+]1c(C)n(-c2ccccc2)c2ccc(NC(C)=O)cc21`, the inhibition was -1.23% (inactive).
